We go through 40 molecules from PubChem BioAssay (NCI).

Compounds without any hit were thinned out: in the full panel of roughly 83,000, 20% have a hit.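 Each cell line was grown in a 96-well plate and treated with one concentration of compound for 48 hours. Values below 10 were considered active.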 Active and inactive are the calls of the source.

One experiment concerns HS 578T breast. As to the kind of experiment: NCI-60 one-dose screen, 48 h (100 = growth as untreated, 0 = no growth, -100 = all killed). The settings on record: 10 µM.
As for `O=C(CSc1nnc(-c2c[nH]c3ccccc23)n1-c1ccccc1)c1ccc(Br)cc1`, the growth is 52.3% (inactive).
On to `Cc1ccc(/C=C/C(=O)c2ccc(NC(=O)CSc3nnc(-c4c[nH]c5ccccc45)n3-c3ccccc3)cc2)cc1`, for which the growth is 83.8% (inactive).
As to `CC1=C(c2cc(-c3ccc(Cl)cc3)c(C#N)c(N)n2)C(c2ccccc2)NC(=S)N1` (stereo not drawn), the growth was 75.3% (inactive).
As to `COc1ccc(-c2cc(-c3cc(C(=O)c4ccccc4)n4ccc(C)cc34)nc(N)c2C#N)cc1`, the growth is 8.95% (active).
In the case of `COc1cc2c3c(n(CCCNCCO)c(=O)c2cc1OC)-c1nc2c(cc1C3=O)OCO2`, the growth was 65.6% (inactive).
Turning to `COc1ccc(/C=C/C(=O)c2ccc(N3CCN(C)CC3)cc2)c(C(F)(F)F)c1`, the growth was 18.8% (inactive).
Turning to `Cn1cc(/C=N/Nc2cccc(Cl)n2)c2ccccc21`, the growth is 69.4% (inactive).
The same measure, in the same setting: in the case of `COc1ccc(C(=O)CSc2nnc(-c3c[nH]c4ccccc34)n2-c2ccccc2)cc1` it was 15.5% (inactive); in that of `N#Cc1c(NC(=O)c2ccc(C(F)(F)F)c(Cl)c2)sc2c1CCC(=O)C2`, -26% (active); in that of `COc1cc(/C=C/C(=O)c2ccc(NC(=O)CSc3nnc(-c4c[nH]c5ccccc45)n3-c3ccccc3)cc2)cc(OC)c1OC`, 93.2% (inactive).
On to `O=C(Nc1cccc([N+](=O)[O-])c1)Nc1cccc([N+](=O)[O-])c1`, for which the growth was 92.5% (inactive).
As to `COc1cc(NC(=O)CSc2nnc(-c3ccc4nc(-c5ccc(Cl)cc5)[nH]c4c3)o2)cc(OC)c1OC`, the growth was 50.6% (inactive).
Consider `O=S(=O)(Nc1ncccn1)c1ccc(-n2c(-c3ccc(Br)cc3)nc(-c3ccccc3)c2-c2ccccc2)cc1`, for which the growth was 20.4% (inactive).
With `CCN1CCN(Cc2ccc(C(=O)Nc3cccc(-c4cn(-c5ccc6oc(=O)ccc6c5)nn4)c3)cc2C(F)(F)F)CC1`, the growth is -21.6% (active).
The same measure, in the same setting: the value for `Cc1cc(=O)oc2cc(OCCCCOc3ccc(/C=C/C(=O)Nc4ccc(F)c(Cl)c4)cc3)ccc12` was 111% (inactive).
`Cc1cc(C)nc(/N=C(\N)Nc2ccc(S(=O)(=O)Nc3nc(C)cc(C)n3)cc2)n1`: the growth was 103% (inactive).
With `Cc1cccc(-c2nc(Nc3ccccc3C(=O)O)c3ccccc3n2)c1`, the growth is 16.6% (inactive).
Same read-out and setting: the value for `C=C1CCC2C3(C)COC(c4cccc(F)c4)OC3CCC2(C)C1CC(O)C1=CCOC1=O` (stereo not drawn) was 74.6% (inactive).
For `CC1CC(c2ccc(N(C)C)cc2)=NN1c1nc(O)c(C2=c3cc(Br)ccc3=NC2=O)s1` (stereo not drawn), the growth is 70% (inactive).
Consider `C/C(=N\NC(N)=S)c1ccc(Nc2nc(SC(C)C)nc(-c3ccccc3)c2C#N)cc1`, for which the growth was 18.7% (inactive).
`O=c1c2ccccc2nc(COc2ccccc2)n1/N=C/c1ccc(N2CCCC2)cc1`: the growth is 94.8% (inactive).
On to `CN1CCN(Cc2ccc(NC(=O)c3cncc(C#Cc4cnc5ccc(N[C@H]6CCOC6)nn45)c3)cc2C(F)(F)F)CC1`, for which the growth is -42.7% (active).
For the molecule `Cn1cc(-c2cc(N)n3nc(-c4c[nH]c5ccc(Br)cc45)cc3n2)c2cc(Br)cnc21`, the growth was -29% (active).
Consider `CC(=O)Nc1ccc(-n2cnc3cc(-c4ccc(NS(C)(=O)=O)cc4)ccc32)cc1`, for which the growth is 57.9% (inactive).
For `COc1ccccc1C(=O)NNC(=O)CSc1nc2c(c(=O)[nH]1)CCCC2`, the growth was 108% (inactive).
Take `O=c1[nH]c2ccccc2cc1CSc1ccc(Nc2nccc(-c3ccc(C(F)(F)F)cc3)n2)cc1`: the growth is -8.2% (active).
As for `COc1cnc2c(c1)C(=O)c1c-2n(CCCNCCO)c(=O)c2cc(OC)c(OC)cc12`, the growth is 105% (inactive).
With `C/C(=N\N=C\c1ccc(Cl)c([N+](=O)[O-])c1)c1ccc2c(c1)Nc1ccccc1S2`, the growth is 0.197% (active).

The next experiment deals with NCI/ADR-RES ovarian. The experiment is described as above. Conditions: 10 µM.
As for `C#CCNC(=O)CCC(=O)OC[C@]12CC[C@@H](C(=C)C)[C@@H]1C1CC[C@@H]3[C@@]4(C)CCCNC(C)(C)[C@@H]4CC[C@@]3(C)[C@]1(C)CC2` (stereo partly drawn), the growth is -75.1% (active).
`Cc1ccc(-c2nc(Nc3ccc(S(N)(=O)=O)cc3)c3ccccc3n2)cc1`: the growth was 54.7% (inactive).
`N#Cc1ccc(-c2nn(-c3ccc(C(=O)O)cc3)cc2CNc2cccc(Br)c2)cc1`: the growth is 13% (inactive).
In the case of `Cc1noc2c(Cc3ccc([N+](=O)[O-])cc3)nn(CC(=O)N/N=C/c3ccc(Br)cc3)c(=O)c12`, the growth is 88.5% (inactive).
For `Cc1ccc(/C=C/C(=O)c2ccc(NC(=O)CSc3nnc(-c4c[nH]c5ccccc45)n3-c3ccccc3)cc2)c(C)c1`, the growth was 64.2% (inactive).
For the molecule `O=C1c2ccccc2C(=O)c2c1c(C(=O)c1ccc(Cl)cc1)n1c2ccc2c3ccccc3ccc21`, the growth was 103% (inactive).
In the case of `COc1ccc(C(=O)Nc2sc3c(c2C#N)CCC(=O)C3)cc1C(F)(F)F`, the growth was -44.7% (active).
In the case of `COc1ccc(C2NC(=S)NC(C)=C2C(=O)OC(C)C)cc1OC` (stereo not drawn), the growth is 102% (inactive).
As for `COc1ccc(OC)c(/C=N/NC(=O)c2ccc3nc(-c4ccc(Cl)cc4)[nH]c3c2)c1`, the growth was 88.8% (inactive).
With `Nc1nc(Nc2ccc(Cl)cc2)n(Cc2cccc(Br)c2)n1`, the growth was -25% (active).
Turning to `O=C(CSc1nnc(-c2ccc3nc(-c4ccc(Cl)cc4)[nH]c3c2)o1)Nc1ccc(Br)cc1`, the growth was 10.9% (inactive).
As to `COc1cc2c(cc1OC)CN(CCCCOc1cc(O)c3c(=O)cc(-c4ccccc4)oc3c1)CC2`, the growth was 57.4% (inactive).
Consider `O=C(CSc1nnc(-c2c[nH]c3ccccc23)n1-c1ccccc1)c1ccc(Br)cc1`, for which the growth is 26.3% (inactive).
Consider `Cc1ccc(/C=C/C(=O)c2ccc(NC(=O)CSc3nnc(-c4c[nH]c5ccccc45)n3-c3ccccc3)cc2)cc1`, for which the growth is 93.6% (inactive).
Still for that read-out and setting: in the case of `CC1=C(c2cc(-c3ccc(Cl)cc3)c(C#N)c(N)n2)C(c2ccccc2)NC(=S)N1` (stereo not drawn) it was 37.9% (inactive); in that of `COc1ccc(-c2cc(-c3cc(C(=O)c4ccccc4)n4ccc(C)cc34)nc(N)c2C#N)cc1`, 43.6% (inactive).
Take `COc1cc2c3c(n(CCCNCCO)c(=O)c2cc1OC)-c1nc2c(cc1C3=O)OCO2`: the growth was 84.1% (inactive).
As to `COc1ccc(/C=C/C(=O)c2ccc(N3CCN(C)CC3)cc2)c(C(F)(F)F)c1`, the growth was 59.3% (inactive).
Still for that read-out and setting: in the case of `Cn1cc(/C=N/Nc2cccc(Cl)n2)c2ccccc21` it was 36.1% (inactive); in that of `COc1ccc(C(=O)CSc2nnc(-c3c[nH]c4ccccc34)n2-c2ccccc2)cc1`, 16.3% (inactive); in that of `N#Cc1c(NC(=O)c2ccc(C(F)(F)F)c(Cl)c2)sc2c1CCC(=O)C2`, -48.9% (active).
`COc1cc(/C=C/C(=O)c2ccc(NC(=O)CSc3nnc(-c4c[nH]c5ccccc45)n3-c3ccccc3)cc2)cc(OC)c1OC`: the growth is 96.1% (inactive).
Turning to `O=C(Nc1cccc([N+](=O)[O-])c1)Nc1cccc([N+](=O)[O-])c1`, the growth is 65.4% (inactive).
`COc1cc(NC(=O)CSc2nnc(-c3ccc4nc(-c5ccc(Cl)cc5)[nH]c4c3)o2)cc(OC)c1OC`: the growth is 99.8% (inactive).
With `O=S(=O)(Nc1ncccn1)c1ccc(-n2c(-c3ccc(Br)cc3)nc(-c3ccccc3)c2-c2ccccc2)cc1`, the growth was 33.6% (inactive).
Still for that read-out and setting: the value for `CCN1CCN(Cc2ccc(C(=O)Nc3cccc(-c4cn(-c5ccc6oc(=O)ccc6c5)nn4)c3)cc2C(F)(F)F)CC1` was -100% (active); that for `Cc1cc(=O)oc2cc(OCCCCOc3ccc(/C=C/C(=O)Nc4ccc(F)c(Cl)c4)cc3)ccc12` was 88.7% (inactive).
Take `Cc1cc(C)nc(/N=C(\N)Nc2ccc(S(=O)(=O)Nc3nc(C)cc(C)n3)cc2)n1`: the growth was 110% (inactive).
Regarding `Cc1cccc(-c2nc(Nc3ccccc3C(=O)O)c3ccccc3n2)c1`, the growth was 24.8% (inactive).
On the same count and under the same terms, in the case of `C=C1CCC2C3(C)COC(c4cccc(F)c4)OC3CCC2(C)C1CC(O)C1=CCOC1=O` (stereo not drawn) it was 4.5% (active); in that of `CC1CC(c2ccc(N(C)C)cc2)=NN1c1nc(O)c(C2=c3cc(Br)ccc3=NC2=O)s1` (stereo not drawn), 7.99% (active); in that of `C/C(=N\NC(N)=S)c1ccc(Nc2nc(SC(C)C)nc(-c3ccccc3)c2C#N)cc1`, 61.6% (inactive).
`O=c1c2ccccc2nc(COc2ccccc2)n1/N=C/c1ccc(N2CCCC2)cc1`: the growth was 94.3% (inactive).
On to `CN1CCN(Cc2ccc(NC(=O)c3cncc(C#Cc4cnc5ccc(N[C@H]6CCOC6)nn45)c3)cc2C(F)(F)F)CC1`, for which the growth was 13.7% (inactive).
Consider `Cn1cc(-c2cc(N)n3nc(-c4c[nH]c5ccc(Br)cc45)cc3n2)c2cc(Br)cnc21`, for which the growth was -60% (active).
As to `CC(=O)Nc1ccc(-n2cnc3cc(-c4ccc(NS(C)(=O)=O)cc4)ccc32)cc1`, the growth is 70.5% (inactive).
With `COc1ccccc1C(=O)NNC(=O)CSc1nc2c(c(=O)[nH]1)CCCC2`, the growth is 104% (inactive).
Turning to `O=c1[nH]c2ccccc2cc1CSc1ccc(Nc2nccc(-c3ccc(C(F)(F)F)cc3)n2)cc1`, the growth is 11.9% (inactive).
In the case of `COc1cnc2c(c1)C(=O)c1c-2n(CCCNCCO)c(=O)c2cc(OC)c(OC)cc12`, the growth is 88% (inactive).
Turning to `C/C(=N\N=C\c1ccc(Cl)c([N+](=O)[O-])c1)c1ccc2c(c1)Nc1ccccc1S2`, the growth was 11.7% (inactive).
